Assay outcomes (PubChem BioAssay)
This is a sample that favours compounds with a hit; in the whole collection about 11% have one here.
FLuc inh-1 = blocks purified firefly luciferase enzyme activity | 2.5% of 76,000 active | AID 1347043 | P08659 | purified P. pyralis luciferase, luminescence, biochemical | Potency, µM (top dose mostly 115 µM), actives largely listed as inhibitors; further: on the % scale 0 is the no-effect control and ±100 the full control effect; nearly all actives have a fitted effect of over 65% in size
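Cell-free enzyme assay, 10nM P. pyralis luciferase, luciferin and ATP each at 10uM. Inhibition profiled over a 6-point titration, read as luminescence.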
NPR1 antag = antagonists of human natriuretic peptide receptor Npr1. AID 1347048. Potency, µM (doses to about 46.3 µM), for the others: top-dose activity change, negative = inhibition, hits mostly inhibitors. P16066. HEK293 hNpr1 GloSensor cGMP, ANP-stimulated luminescence. 1.6% of 76,000 active; calls by dose curve; further: on the % scale 0 is the no-effect control and ±100 the full control effect; nearly all actives have a fitted effect of over 60% in size
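HEK293 cells stably expressing human Npr1 and cGMP GloSensor pGS-40F, loaded 2 h with 2% GloSensor reagent, given compound 30 min at room temperature. Luminescence read before and 20 min after 0.1 nM hNppA.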
NIH3T3 tox = NIH 3T3 cell cytotoxicity. NIH 3T3 viability, CellTiter-Glo ATP luminescence, 48-72 h. Potency, µM (series often up to 96.7 µM), inactives show top-dose activity change, negative = cytotoxicity, usual class: inhibitors. 4.3% of 94,000 active; further: on the % scale 0 is the no-effect control and ±100 the full control effect; nearly all actives have a fitted effect of over 55% in size
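Mouse fibroblast NIH 3T3 cells, 400 per well, received compound via pintool and were incubated for 48 or 72 hr prior to CellTiter-Glo ATP luminescence measurement.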
HEK cytotox = kills HEK 293 cells; HEK 293 viability, ATP luminescence (CellTiter-Glo), 48-72 h; Potency, µM (series often up to 115 µM), without a hit: at the top dose activity change, negative = cytotoxicity, actives largely listed as inhibitors; 6.6% of 94,000 active; further: on the % scale 0 is the no-effect control and ±100 the full control effect; nearly all actives have a fitted effect of over 60% in size
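qHTS cytotoxicity; HEK 293, 250 cells/well; compound pinned; 48 or 72 hr, 37 degree Celsius, 5% CO2, 95% humidity; CellTiter-Glo, 10 min RT; luminescence (ATP).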
FLuc SDR -ATP = binders stabilizing firefly luciferase, without ATP. shares compounds with FLuc inh-1. Purified FLuc-C-HiBiT, Nano-Glo HiBiT luminescence, no ATP. Potency, µM (titrated, usually from 32.7 µM), for the others: at the highest dose activation (signal gain), hits mostly activators. 7.8% of 1,300 active. AID 1963318; further: nearly all actives have a fitted effect of over 55% in size
FLuc SDR ATP = binders stabilizing firefly luciferase, plus ATP. shares compounds with FLuc inh-1. purified FLuc-C-HiBiT + ATP, HiBiT complementation luminescence. Potency, µM (doses to about 32.7 µM), for inactives: top-dose activation (gain of signal), most hits filed as activators. 8.7% of 1,300 active. AID 1963319;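 further: signal reports ligand binding via conformational change of the enzyme rather than luciferase catalysis; % of control where 0% means no effect; nearly all actives have a fitted effect of over 55% in size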
FLuc inh-2 = inhibitors of firefly luciferase enzymatic activity. Potency, µM (highest dose often 32.7 µM), without a hit: at the highest dose activity change, negative = inhibition, usual class: inhibitors. shares compounds with FLuc inh-1. purified FLuc-C-HiBiT enzyme, luciferin luminescence. AID 1963320. 42% of 1,300 active; further: on the % scale 0 is the no-effect control and ±100 the full control effect; nearly all actives have a fitted effect of over 70% in size
An asterisk follows results filed as active; i = inactive; ? = inconclusive; · = no result shown; ! = a repeat was not active; [ ] = remark or other dose. Unless noted, the call rests on the fitted dose curve; in most records, active means well fitted curve in the direction sought with a large enough effect; inconclusive means small, poorly fitted or top-dose-only effect, or another doubt; inactive means no such curve, though single readings can be large; an effect the other way counts as inactive or inconclusive. Potency means the concentration at half of the fitted maximal effect.

SMILES	FLuc inh-1	NPR1 antag	NIH3T3 tox	HEK cytotox	FLuc SDR -ATP	FLuc SDR ATP	FLuc inh-2
CC(C)(C)C(=O)N1CCCN(c2ccnc3ccnn23)CC1	·	·	-28%[138 µM]	?	·	·	·
O=C1COc2ccc(N3CCCC3)nc2CN1Cc1ccccc1	i	-20%[70.6 µM]	?	?	·	·	·
CCCNC(=O)CCC1CCN(c2cc(NCCC)ncn2)CC1	?	-3%	-11%	1%	·	·	·
COc1cc(-c2nc3ccccc3s2)ccc1O	·	·	·	·	24%	17%	11µM*
CCCOC(=O)CSc1ncnc2sc3c(c12)CCC(C)C3 (stereo not given)	·	·	·	·	16%	11%	?
Cc1ccccc1Oc1ncccc1CNC(=O)c1ccc2c(c1)OCO2	i	-2%	?	-11%	·	·	·
CC(C)n1cc(-c2cc(C(=O)N3CCC(C)(C)C3)c3ccc(F)cc3n2)cn1	5µM*	-13%	?	?	?	?	5µM*
Cc1ccc(Nc2ncnc3c2nc2n3CCCC2)c(Br)c1	·	·	·	·	?	?	5µM*
COc1ccc(-c2nc3ncccc3[nH]2)cc1	13µM*	-17%[70.6 µM]	79µM*!	79µM*	?	?	16µM*
Cc1ccc(-c2cc3c(=O)n(CCNC(=O)C4CCCCC4)ccn3n2)c(C)c1	2µM*	?	?	?	?	?	2.5µM*
COc1cncc(NC(=O)C2=NO[C@@H]3CN(Cc4ccccc4)C[C@H]23)c1	i	2%[70.6 µM]	?	-28%[172 µM]	·	·	·
Cc1ccc(-n2c(C3CCN(C(=O)c4n[nH]c5ccccc45)CC3)n[nH]c2=O)cc1	i	14%	?	-3%	·	·	·
CN(Cc1cnn(C)c1)C(=O)c1csc2nc(-c3ccc(C(F)(F)F)cc3)cn12	4.5µM*	?	?	?	?	?	4.4µM*
O=C(Cn1cccc1-c1nc(-c2ccc3c(c2)OCO3)no1)N1CCCc2ccccc21	i	-18%	-27%	?	·	·	·
COc1ccccc1-c1cc(C(=O)NCC2CC2)c2cnn(C)c2n1	·	·	-28%	-8%	·	·	·
CC(C)c1noc(-c2cn(C3CCN(C(=O)c4cccc(F)c4)C3)nn2)n1 (stereo not given)	i	?	?	?	·	·	·
Cc1ccc(CNC(=O)Nc2cccc(-c3ccc(N4CCOCC4)nn3)c2)cc1	1.3µM*	-25%	?	?	?	?	2.8µM*
CN1CC(=O)N(C2CCCC2)Cc2c1ncnc2N1CCOCC1	i	0%[70.6 µM]	-5%[138 µM]	3%[172 µM]	12%[49.3 µM]	8%[49.3 µM]	2%[49.3 µM]
O=C(Nc1cccc(-c2nc3ccccc3s2)c1)N1CCC(O)C1 (stereo not given)	·	·	·	·	?	?	8.8µM*
CC(NC(=O)C1CCN(C(=O)c2ncn3c2COC(c2ccccc2)C3)CC1)c1ccc(F)cc1 (stereo not given)	13µM*	-8%	0%	5%	13%	?	5µM*
Cn1ncc2c(NCCc3nnc(N)s3)nc(-c3ccncc3)nc21	i	10%	-30%	-10%	·	·	·
CCn1cc(-c2ccc(Cl)cc2)cc1C(=O)O	?	1%	-21%	-9%	13%	11%	-10%
CCc1ccc(-c2nc(CSCC(=O)NCc3ccc(C)cc3)c(C)o2)cc1	·	·	·	·	19%	12%	?
COc1ccc(Nc2cc3c(cn2)CN(Cc2ccncc2)CCN3)cc1OC	i	-1%[70.6 µM]	?	?	·	·	·
O=C(c1ccc2nnc(-c3cccnc3)n2c1)N1CCOCC1	·	·	-3%[138 µM]	2%[172 µM]	·	·	·
SMILES	FLuc inh-1	NPR1 antag	NIH3T3 tox	HEK cytotox	FLuc SDR -ATP	FLuc SDR ATP	FLuc inh-2
Nc1ccc(C(=O)N2CCCn3nc(C(=O)Nc4ccccc4)cc3C2)cn1	7.1µM*	-5%	-26%	?	?	?	?
Cc1ncoc1C(=O)N1CCC2(CC1)CC(N(Cc1ccc(F)cc1)C1CC1)CCO2 (stereo not given)	i	-24%	-11%	?	·	·	·
CC(=O)N1CCNc2cc(-c3ccccc3F)ncc2C1	·	·	·	·	15%[65.7 µM]	12%[65.7 µM]	?
COC(=O)CNC(=O)c1cccc(-c2ccc(OC)nn2)c1	·	·	-8%[138 µM]	i	·	·	·
O=C(c1ccccc1)N1C[C@@H]2C[C@H](C1)c1ccc(NS(=O)(=O)c3cccc(F)c3)c(=O)n1C2	i	1%	-5%	-2%	·	·	·
COCC(=O)N1CCC(C(=O)N2CCC(c3ccccc3)CC2)CC1	·	·	-30%[138 µM]	-3%[172 µM]	·	·	·
O=C(NCCc1ccccc1)c1cc2n(n1)CC(c1ccc3c(c1)OCO3)OC2 (stereo not given)	i	?	?	?	·	·	·
COCC(=O)N1CCN(C(=O)c2nc3cccnc3n(-c3ccccc3OC)c2=O)CC1	·	·	-16%	-1%	·	·	·
O=C1Cc2c(-c3cccc4ccccc34)n[nH]c2CN1CCOc1ccccc1	10µM*	?	45µM*	45µM*	7%[49.3 µM]	10%[49.3 µM]	?
Cc1ccc(-n2ncc3c(N4CCCCC4)ncnc32)cc1Cl	·	·	·	·	8.8µM*	1.8µM*	0.79µM*
CNC(=O)N1CCC(Cc2nncn2C(C)C)C1 (stereo not given)	i	-7%	-10%	3%	·	·	·
COc1ccc(CNC(=O)CC[C@H]2CNC(=O)[C@@H]3[C@@H](CCN3C(C)C)N2C)cc1	i	2%[70.6 µM]	2%[138 µM]	1%[172 µM]	·	·	·
CCc1c(-c2nc(C3CCOC3)no2)[nH]c2ccccc12 (stereo not given)	i	-8%	?	?	·	·	·
COC[C@@H]1[C@H](C(=O)NCc2ccc(F)cc2)CCC(=O)N1C	·	·	-13%	-24%	·	·	·
COc1ccc(-c2nc3ccc(NS(C)(=O)=O)cc3o2)cc1	·	·	·	·	19%	15%	?
O[C@H]1CC[C@@H](Cc2cc(CN3CCOCC3)on2)O[C@@H]1CNCc1ccccc1	i	0%[70.6 µM]	-8%[138 µM]	-13%[172 µM]	·	·	·
O=C1NCCCCCCN(Cc2cccc(OC(F)(F)F)c2)[C@H]2CCC[C@@H]12	i	-8%	?	?	·	·	·
COc1ccc(C(=O)N2CCC3(CC2)OC(=O)N(Cc2ccc(O)cc2)C3(C)c2ccccc2)cn1 (stereo not given)	i	-12%	?	?	·	·	·
O=C(NC1CCCN(c2cc(-c3ccc(F)cc3)[nH]n2)C1)c1cccs1 (stereo not given)	?	1%	?	?	·	·	·
